In the library only some 4.1% were active in any assay of this set; here they are far more common.
DAX1 inh-1: inhibitors of human orphan nuclear receptor DAX1 (NR0B1); P51843; HEK293 Gal4-DAX1 luciferase reporter, luminescence; inhibition, % at 6.75 µM; 0.99% of 340,000 active; AID 504766;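 active means inhibition above the mean over all tested compounds plus 3 SD, cut at about 4.2% in these data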;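 further: 0% = DAX1-transfected cells with DMSO and 100% = empty-vector control cells with DMSO; inhibition shows as a rise in luminescence from relieved DAX1 repression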
Target sequence (P51843 207-470 limits assumed): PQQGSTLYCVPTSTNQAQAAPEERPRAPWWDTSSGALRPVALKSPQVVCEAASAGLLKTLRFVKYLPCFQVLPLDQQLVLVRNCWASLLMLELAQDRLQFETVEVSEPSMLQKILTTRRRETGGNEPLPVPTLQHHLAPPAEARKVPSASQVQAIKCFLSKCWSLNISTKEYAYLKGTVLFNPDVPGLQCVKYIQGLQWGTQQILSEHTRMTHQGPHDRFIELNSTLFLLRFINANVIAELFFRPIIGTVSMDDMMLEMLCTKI
hgDAF-12 ag: activates the H. glycines DAF-12 receptor ligand-binding domain; HEK293 GAL4-hgDAF12 UAS-luciferase reporter, agonist luminescence; normalized to butyrate control; activation, % at 6.8 µM; 1.8% of 370,000 active; AID 687014;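 active means activation above a cutoff set at the mean of all screened compounds plus 3 SD, cut at about 10% in these data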;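 further: 0% = DMSO wells and 100% = sodium butyrate wells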
ssDAF-12 act: S. stercoralis DAF-12 activation, primary screen; AID 652126; HEK293 ssDAF-12/GRIP1 lit1-tk-luc reporter, luminescence; % of 3 µM dafachronic acid response; 1% of 370,000 active; activation, % at 6.8 µM;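 active means activation above the mean over all tested compounds plus 3 SD, cut at about 0.9% in these data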;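 further: 0% = DMSO-only wells and 100% = 3 µM delta7-dafachronic acid wells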
hcDAF-12 act: activates DAF-12 receptor from parasite H. contortus | 1.4% of 370,000 active | HEK293 hcDAF-12 lit1-tk-luc reporter, luminescence; 0% DMSO, 100% Δ7-dafachronic acid | AID 652067 | activation, % at 6.8 µM;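 active means activation above the mean of all tested compounds plus 3 SD, cut at about 5.5% in these data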;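 further: 100% = response to 3 µM Δ7-dafachronic acid high control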
DAX1 inh-2: inhibitors of DAX1 repression of SF-1 activated StAR promoter | HEK293T StAR-luciferase reporter, SF-1/DAX-1 repression relief | inhibition, % at 6.8 µM | 1.1% of 370,000 active;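 active means inhibition above the mean over all tested compounds plus 3 SD, cut at about 3.6% in these data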;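 further: 0% = DAX-1 cells with DMSO and 100% = cells lacking DAX-1 with DMSO; higher inhibition means more luminescence from relief of DAX-1 repression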
LXR ag: activates human LXR-beta, counter-screen for hcDAF-12 agonists | shares compounds with hcDAF-12 act | HEK293 Gal4-LXR tk-luc reporter, luminescence, 24 h; normalized: DMSO 0%, positive control 100% | activation, % at 6.8 µM | 3,400 tested, under 10 active | AID 743027;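 active means mean percent activation of the reporter above a cutoff set as the average over tested compounds plus their standard deviation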
Target sequence (P55055 whole entry, looked up, the tested form may be a part): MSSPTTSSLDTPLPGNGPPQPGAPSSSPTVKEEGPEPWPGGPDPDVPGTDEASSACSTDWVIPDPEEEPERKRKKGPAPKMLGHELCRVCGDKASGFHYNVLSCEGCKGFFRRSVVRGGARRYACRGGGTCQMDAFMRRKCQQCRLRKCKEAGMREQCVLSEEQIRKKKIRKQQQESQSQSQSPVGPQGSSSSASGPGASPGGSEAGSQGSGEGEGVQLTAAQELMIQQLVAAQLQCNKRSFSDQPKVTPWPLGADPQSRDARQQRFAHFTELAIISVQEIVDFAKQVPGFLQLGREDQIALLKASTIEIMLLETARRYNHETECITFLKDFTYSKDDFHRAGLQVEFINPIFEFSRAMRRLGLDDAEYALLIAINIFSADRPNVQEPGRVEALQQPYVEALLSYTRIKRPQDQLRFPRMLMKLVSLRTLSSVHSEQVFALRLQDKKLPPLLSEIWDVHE
hcDAF12 conf: hcDAF-12 agonism, confirmation assay; shares compounds with hcDAF-12 act; HEK293 hcDAF-12 lit1-tk-luc reporter, luminescence; % of Δ7-dafachronic acid response; activation, % at 6.8 µM; 61% of 3,400 active;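 active means mean activation across triplicate tests above the threshold derived from the earlier primary screen, cut at about 5.5% in these data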;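 further: 0% = DMSO only wells and 100% = 3 µM Δ7-dafachronic acid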
hgDAF12 ag: hgDAF-12 agonism, confirmation assay; shares compounds with hgDAF-12 ag; HEK293 GAL4-hgDAF12 luciferase reporter, agonist mode; percent of butyrate response; 80% of 3,300 active; activation, % at 6.8 µM; AID 743050;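 active means mean activation over triplicate wells above the hit cutoff derived from the earlier primary screen, cut at about 11% in these data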;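 further: 0% = DMSO low control and 100% = 2 mM sodium butyrate high control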
LXR ag 2: LXR-beta agonism as DAF-12 counter-screen. shares compounds with hgDAF-12 ag. HEK293 Gal4-LXR luciferase reporter, 24 h. activation, % at 6.8 µM. 3,300 tested, under 10 active. AID 743051;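 active means mean activation of the triplicate above a set limit carried over from the primary screen, none filed active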
An asterisk follows results filed as active; nt = no result given.

SMILES	DAX1 inh-1	hgDAF-12 ag	ssDAF-12 act	hcDAF-12 act	DAX1 inh-2	LXR ag	hcDAF12 conf	hgDAF12 ag	LXR ag 2
O=S(=O)(Nc1nc2ccccc2nc1N1CCc2ccccc2C1)c1ccc(Cl)cc1	0.3	19.8*	2.5*	15.7*	4.3*	0.2	6.3*	23.7*	1.1
O=C(COc1ccccc1)Nc1nccs1	0.8	6.4	-0.2	3.5	3.6	nt	nt	nt	nt
O=C(Nc1ncccc1O)c1ccc(Oc2ccccc2)cc1	1.4	19.2*	0.2	6.8*	3.8*	1.1	5.8*	26.1*	0.5
Cc1cccc(S(=O)(=O)Nc2ccc(-c3cn4ccccc4n3)cc2)c1	-1.4	1.1	-1.8	-1.3	-0.6	nt	nt	nt	nt
O=C(Nc1sc2c(c1C(=O)O)CCCCC2)c1ccco1	-0.1	3.0	0.2	5.1	2.8	nt	nt	nt	nt
CN(C)S(=O)(=O)c1ccc(NC(=O)c2cc3ccccc3o2)cc1	-0.3	3.2	-1.7	-0.3	-0.5	nt	nt	nt	nt
COC(=O)[C@]12C[C@H](CC(=O)NCc3ccc(C)o3)C(=O)N(Cc3ccccc3)C1=C[C@H](C1CCCC1)O[C@@H]2C	nt	-2.6	-0.7	-1.6	-0.1	nt	nt	nt	nt
Cc1ccc(-c2nc(-c3ccccc3)no2)c(Cl)c1	-1.1	-4.9	-1.2	1.3	0.1	nt	nt	nt	nt
O=C(Nc1cnc2ccccc2c1)c1ccco1	0.1	14.6*	0.4	7.1*	3.1	1.6	4.3	17.7*	0.8
O=C(NCC(c1ccccc1)c1ccccc1)[C@H](Cc1c[nH]c2ccccc12)NC1(C(=O)NC2CCCCC2)CCCC1	nt	-1.1	-2.3	1.3	nt	nt	nt	nt	nt
CN1CCN(c2ccc(NC(=O)c3ccc4c(c3)OCCO4)cc2)CC1	0.4	16.8*	0.7	6.1*	3.0	nt	nt	11.1*	0.8
CNC(=O)c1c(NC(=O)C2=COCCO2)sc2c1CCC(C)C2 (stereo unspecified)	-0.1	1.6	-1.2	-1.7	-1.9	nt	nt	nt	nt
CCC(=O)NC1=C(Nc2ccc(N)cc2)C(=O)c2ccccc2C1=O	2.6	13.5*	0.8	7.9*	1.8	1.1	8.0*	11.2*	0.5
C=CCn1c(C)cc(C(=O)CN2NS(=O)(=O)c3ccccc3C2=O)c1C	5.4*	14.6*	1.8*	8.8*	2.7	0.5	5.8*	5.0	0.3
O=C(N/N=C/c1c[nH]c2ccccc12)c1cc(-c2ccc3ccccc3c2)n[nH]1	-0.9	24.8*	-0.1	7.9*	-0.7	0.5	2.2	5.1	0.1
Cc1ccc(-c2cc(-c3cccc(F)c3)n[nH]2)c(O)c1	5.0*	13.5*	2.5*	12.7*	4.2*	1.2	7.6*	16.9*	0.9
Cc1cc(-c2csc(Nc3ccccn3)n2)ccc1F	4.2	17.1*	1.7*	14.8*	1.9	1.8	12.4*	19.0*	1.1
CN(/N=C/c1ccncc1)c1cnc2ccccc2n1	1.3	19.0*	1.5*	6.6*	4.4*	0.9	10.3*	12.5*	0.7
COC(=O)[C@]12C[C@H](CC(=O)NCc3ccc(C)o3)C(=O)N(Cc3ccco3)C1=C[C@H](C(C)C)O[C@@H]2C1CC1	nt	5.4	-1.8	-3.1	-0.5	nt	nt	nt	nt
Nc1ccccc1NC(=O)c1ccccc1N	-0.2	5.0	-0.3	0.2	0.5	nt	nt	nt	nt
Cn1cc(/C=C/C(=O)c2ccccc2)c2ccccc21	-0.7	14.0*	1.4*	11.7*	1.6	1.9	12.6*	21.6*	1.3
Cc1ccc2nc(-c3ccc(NC(=O)CCS(=O)(=O)c4ccccc4)cc3)sc2c1	-4.6	18.3*	1.5*	8.9*	0.9	1.3	7.6*	13.3*	0.8
CC1(C)CC(/C=C/c2ccccc2)=Nc2ccccc2N1	6.0*	19.1*	1.8*	7.6*	1.7	0.0	1.6	9.9	0.3
COC(=O)c1ccc2c(C3(c4c[nH]c5ccccc45)CCN(C(=O)OC(C)(C)C)CC3)c[nH]c2c1	nt	9.2	0.2	3.8	-2.0	nt	nt	nt	nt
O=C(NC1C(=O)NNC1c1ccccc1)c1ccc(F)cc1 (stereo unspecified)	0.7	-2.5	-0.7	-0.3	0.7	nt	nt	nt	nt
SMILES	DAX1 inh-1	hgDAF-12 ag	ssDAF-12 act	hcDAF-12 act	DAX1 inh-2	LXR ag	hcDAF12 conf	hgDAF12 ag	LXR ag 2
Nc1cccc2c1C(=O)N(CCOc1ccc(F)cc1)C2=O	0.9	16.8*	0.0	10.5*	2.8	1.6	9.3*	17.6*	1.1
CCn1c(=O)n(CC(=O)N2CCN(c3ccc(F)cc3)CC2)c(=O)c2ccccc21	nt	-0.3	-1.0	-0.6	-0.1	nt	nt	nt	nt
COc1cccc(C(=O)O/N=C(\N)c2ccc(C)cc2)c1	4.5*	15.5*	0.5	9.7*	2.1	0.8	7.2*	19.6*	1.0
O=C(NN=C1CCCC1)c1cccs1	3.1	21.6*	0.6	7.0*	4.4*	-0.2	1.3	3.8	0.0
Cc1csc(NC(=O)c2ccc3nc[nH]c3c2)n1	1.2	19.7*	0.1	9.8*	2.5	1.2	5.1	19.6*	0.9
COc1ccccc1OCCC(=O)OCCN1C(=O)c2ccccc2C1=O	-0.6	0.0	-0.8	-0.6	-0.4	nt	nt	nt	nt
Nc1ccc(-c2nc3ccc(N)cc3s2)cc1	-0.9	19.3*	1.1*	7.5*	1.5	1.5	8.3*	15.8*	1.1
O=C(NCCc1ccccc1)OCc1cn(-c2ccc(F)cc2)nn1	nt	-1.1	-0.5	-1.6	0.3	nt	nt	nt	nt
CC1=C[C@]2(CN(CC3CC3)C3=N[C@H](c4ccccc4)CC(=O)N32)n2c(=O)n(-c3ccccc3)c(=O)n2C1	nt	1.4	-1.1	-1.3	nt	nt	nt	nt	nt
N#C/C(=C/c1cccs1)c1nc2ccccc2[nH]1	-0.6	17.6*	-0.7	6.8*	-0.1	1.2	8.4*	14.4*	0.7
CCOC(=O)c1ccc2c(c1)sc(=NC(=O)c1ccco1)n2CCOC	0.4	0.2	-1.5	-2.7	-0.6	nt	nt	nt	nt
O=C(CSc1nnc(-c2ccccn2)n1-c1ccccc1)Nc1ccccc1-c1ccccc1	nt	-4.2	-1.1	-2.7	-1.4	nt	nt	nt	nt
ClCc1csc(-c2ccc(Cl)cc2)n1	0.1	1.4	-0.6	-0.2	0.0	nt	nt	nt	nt
CN(C)c1ccc(C2NC(=O)c3ccccc3N2)cc1 (stereo unspecified)	1.9	14.4*	0.7	8.1*	2.0	1.6	8.3*	20.4*	1.1

Assay outcomes as filed in PubChem.
